Source: PubChem
Shiga toxin inh = blocks Shiga toxin action in Vero cells; Vero cells, Shiga toxin protein synthesis inhibition reporter; inhibition, % at 38.7 µM; hit rate 9.2% among 290,000; in the data active = inhibition mostly above about 28%, no sharp cut-off; inactive = mostly below about 43%; also: 0% is about no effect
Cycloheximide cs = counter-screen hit for Shiga toxin inhibitors, cycloheximide; cell reporter, cycloheximide protein synthesis inhibition counterscreen; max response, %; hit rate 12% among 300,000; AID 2314; in the data active = max response mostly above about 13%, no sharp cut-off; inactive = mostly below about 14%; also: read at 38.3 µM for the half of the compounds with a filed dose; 0% is about no effect
HCV inh = inhibitors of hepatitis C virus infection | Huh7.5.1 HCVcc-Cre infection, luciferase reporter, 44 h | Potency, µM (doses to about 41.8 µM), for inactives: top-dose activity change, negative = inhibition, most hits filed as inhibitors | hit rate 3.4% among 340,000 | AID 651820; also: potency is read from the fitted curve at half-maximal effect; % is scaled to controls: 0 for no effect and ±100 for the full control effect
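Infectious HCVcc-Cre (~0.5 moi) was added to cells just after compound, with cells seeded 4 h earlier at 1,000 per well. Luciferase activity after 44 h culture reported infection; substrate was incubated 15 min at room temperature before reading.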
Pf growth 48h = inhibits P. falciparum growth in the first generation, 48 h. AID 504832. Potency, µM (highest dose often 28.7 µM), for inactives: at the top dose activity change, negative = inhibition, hits mostly inhibitors. hit rate 5.9% among 310,000. P. falciparum luciferase growth in erythrocytes, 48 h; also: potency is read from the fitted curve at half-maximal effect; % is scaled to controls: 0 for no effect and ±100 for the full control effect
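Firefly luciferase activity from engineered P. falciparum reports growth; inhibitors lower the luminescent signal. Cultures contained 2% hematocrit erythrocytes at 0.1% final parasitemia.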
HCMV antiviral = human cytomegalovirus inhibition; HFF cells, HCMV-luciferase reporter, 72 h; active compounds read low; activity change, negative = inhibition, % at 57.5 µM; hit rate 4.5% among 410,000; in the data active = activity change below about -60%; inconclusive = no clear call, values can overlap the other calls; inactive = above about -39%; also: % is scaled to controls: 0 for no effect and ±100 for the full control effect
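Human foreskin fibroblasts infected with luciferase-reporter HCMV at MOI 1 PFU/cell, compounds at two doses. Luciferase measured 72 h post infection; normalized to buffer-only basal and Salinomycin (10uM) controls.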
Pf growth 96h = P. falciparum growth inhibition at 96 hours. P. falciparum luciferase reporter growth, 96 h. Potency, µM (titrated, usually from 28.7 µM), without a hit: at the top dose activity change, negative = inhibition, hits mostly inhibitors. hit rate 6.9% among 320,000; also: potency is read from the fitted curve at half-maximal effect; % is scaled to controls: 0 for no effect and ±100 for the full control effect
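Delayed-death screen, second-generation endpoint: infected erythrocytes, 2% hematocrit, 0.05% parasitemia final; 96 hours at 37 C, 5% CO2; luciferase detection reagent; luminescence decrease equals reduced growth.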
Starred values were filed as active, the others as inactive; ? = inconclusive; / = no result given; [ ] = dose if it differs, or a comment. An excerpt weighted towards active compounds, which were near 21% of everything screened. Unless noted, calls follow the shape of the dose curve; as a rule, active = well fitted inhibition curve with a large enough effect; inconclusive = small, poorly fitted or top-dose-only effect, or another doubt; inactive = no such curve, though single readings can be large or run the other way.

SMILES	Shiga toxin inh	Cycloheximide cs	HCV inh	Pf growth 48h	HCMV antiviral	Pf growth 96h
CCOC(=O)c1ccc(NC(=O)C(Cc2ccccc2)N2Cc3ccccc3C2=O)cc1 (stereo unspecified)	/	/	/	/	-36	/
O=C(c1ccccc1)c1cnc[nH]1	20	13*	6%	16%	-22	18%
CCOC(=O)c1ccc(NC(=S)N(CCN2CCCCCC2)Cc2cccs2)cc1	-3	-4	?	?	?	-1%
COc1cc(CN2CCN(C(O)(c3ccccc3)c3ccccc3)CC2)cc(OC)c1OC	-9	-5	-5%	?	-14	?
COCCn1c(C)cc(C(=O)CN2C(=O)NC3(CCCCCCC3)C2=O)c1C	93*	52*	1%	21%	123	/
Cc1cc(C)cc(OCc2nc(-c3cccnc3)no2)c1	-8	-5	-4%	-2%	4	-9%
CCOC(=O)c1ccc(N=Nc2c(C)[nH]n(-c3ccccc3)c2=O)cc1	-5	-2	11%	-4%	31	0%
Cc1ccc(C)c(NC(=S)NNC(=O)c2csc3c2CCCC3)c1	-18	0	?	6%	-24	/
Cc1ccccc1SCCNC(=O)c1ccccc1Br	99*	43*	-9%	53%	?	?
C=CCNc1ccccc1S(=O)(=O)NCc1ccccc1	/	/	?	/	-20	/
Cc1ccc(-c2n[nH]c3c2C(c2ccc(C(C)(C)C)cc2)NC3=O)cc1 (stereo unspecified)	/	/	/	/	-10	/
COC(=O)c1sccc1S(=O)(=O)N1CCN(c2cc(Cl)ccc2C)CC1	/	/	/	/	-14	/
COCC(C)NC(=O)c1oc2c(c1C)C1(CCC2)SCCS1 (stereo unspecified)	25	8	?	-25%	33	?
COC(=O)c1sccc1NC(=O)CSc1cccc(Cl)c1Cl	27	12*	-13%	2%	-4	9%
CCOc1ccc(C(C(=O)NC2CCCCC2)N(C(=O)c2ccccn2)c2cccnc2)cc1 (stereo unspecified)	-10	3	8%	10µM*	-15	15µM*
Cc1cccc(S(=O)(=O)c2cn(C)c3cc(N4CCCCCC4)c(F)cc3c2=O)c1	/	/	/	/	-32	/
Cn1c(=O)n(C/C=C/c2ccccc2)c(=O)c2c1nc1n2CCCN1c1ccc(F)cc1	-6	2	11µM*	12µM*	-30	?
CC(=O)c1c(C)[nH]c(C(=O)Nc2ccc(Cl)c(S(=O)(=O)N(C)C)c2)c1C	109*	24*	?	?	101	?
Cc1cccc(CSc2nc(N)c(C#N)c(-c3cccs3)c2C#N)c1	-5	-2	11µM*	13µM*	-35	?
FC(F)(F)C1=CC(c2ccc(Cl)cc2)=NCCN1	-2	6	-11%	?	43	2.6µM*
Oc1c(I)cc(Cl)c2cccnc12	-14	-3	?	?	31	?
COCCNC(=O)c1cccc(C)c1[N+](=O)[O-]	-12	-3	21%	28%	40	?
COC(=O)c1cc(=O)n(CCc2ccccc2F)c(=Nc2ccc(F)c(Cl)c2)s1	-7	-8	7.9µM*	/	?	-17%
O=C(c1cc2ccccc2oc1=O)N1CCN(c2ncccn2)CC1	86*	34*	13%	/	/	-56%
COc1ccc(NS(=O)(=O)NC(=O)c2cn(C)c3ccccc23)cc1	11	9	7%	26%	29	11%
SMILES	Shiga toxin inh	Cycloheximide cs	HCV inh	Pf growth 48h	HCMV antiviral	Pf growth 96h
O=C(Cc1ccccc1Cl)Nc1nc2ccccc2[nH]1	31*	31*	-16%	80%	17	?
COc1ccc(C(=NNc2ccccc2C(=O)O)c2ccc(OC)cc2)cc1	18	-4	3%	-23%	-19	-14%
CC[n+]1ccc(C)c2cc(S(=O)C(F)(F)F)ccc21 (stereo unspecified)	-10	-4	-21%	3.7µM*	/	?
O=C(CSc1nc2ccccc2c2nc(-c3ccccc3)nn12)Nc1ccc(Br)cc1	/	/	/	/	-20	/
CCCN1C(=O)/C(=N\OCC(=O)NC23CC4CC(CC(C4)C2)C3)c2ccccc21	3	-3	?	15µM*	?	?
C=C(C)Cn1c(=O)c2c(nc3n2CCN3c2cccc(Cl)c2C)n(C)c1=O	-12	-4	?	9.3µM*	-34	?
CC/C(=N\NC(=O)c1nnn(-c2nonc2N)c1-c1ccc2c(c1)OCO2)c1ccccc1	-3	-6	15%	?	-27	?
COc1cccc(/C=C/C(=O)OCC(=O)c2ccccc2)c1OC	/	/	5%	/	-5	/
COc1ccc(NC(=O)COc2ccc(/C=N/n3c(C)nnc3C)cc2OC)cc1	25	20	6%	/	68	12µM*
CCOC(=O)C1=NN(c2ccc(C)cc2)C2(S1)SC(C(C)=O)=C(C)N2c1ccccc1 (stereo unspecified)	-14	-3	14µM*	?	-30	?
O=C(Cn1cnc([N+](=O)[O-])c1)c1ccc(Cl)cc1	/	/	-24%	25%	6	68%
CCOc1cc(NC(=O)C2CC2)c(OCC)cc1NC(=O)c1ccccc1OCC	-7	-4	?	5.9µM*	-9	-20%
CC1=NN(c2ccccc2)C(=O)/C1=C\c1ccc(Oc2ccc([N+](=O)[O-])cc2[N+](=O)[O-])cc1	-9	-2	-25%	0%	50	24%
Cc1nc(-c2cccc(-c3noc(C)n3)c2)no1	40	8	?	39%	-8	-20%
COc1cccc(CNC(=O)CCC2CCCN(Cc3cc4ccccc4o3)C2)c1 (stereo unspecified)	-10	6	?	?	?	?
COc1ccc(-c2ccc3c(c2)c(-c2cccs2)c(-c2cc(OC)cc(OC)c2)n3C)cc1	/	/	-3%	2.6µM*	-5	?
O=C(c1ccc(Br)cc1)N(Cc1nc2ccccc2c(=O)[nH]1)C1CCCC1	-3	1	?	?	-62*	-1%
COc1ccc(C2OC3=C(Nc4cc(C)c(C)cc4N3)C2=O)cc1 (stereo unspecified)	77*	30*	-2%	71%	88	89%
COc1ccc(NC(=O)c2csnn2)cc1Cl	/	/	/	/	2	/
O=C(Nc1ccc2c(c1)OCO2)Nc1ccccc1F	109*	57*	-18%	260%	14	5%
COc1ccc(Cc2c(-c3ccc(OC)c(OC)c3)nc3c(C)cc(Br)cn23)c(C)c1	/	/	/	/	-61*	/
Cc1ccc2c(Cl)c(C(=O)N/N=C/c3cccn3C)sc2c1	1	6	17%	40%	-34	?
COc1ccccc1C(=O)NCCC(=O)Nc1ccc(S(=O)(=O)N2C(C)CCCC2C)cc1 (stereo unspecified)	/	/	10µM*	15µM*	-11	?
